Cycloheximide cs: Cycloheximide Counterscreen for Small Molecule Inhibitors of Shiga Toxin. max response, %. AID 2314, 2010. 300,000 tested, 12% active. cell reporter, cycloheximide protein synthesis inhibition counterscreen; in the data active = max response mostly above about 13%, no sharp cut-off; inactive = mostly below about 14%; also: read at 38.3 µM for the half of the compounds with a filed dose; 0% is about no effect
Giardia FBPA inh: qHTS Assay for Inhibitors of Fructose-1,6-bisphosphate Aldolase from Giardia Lamblia; purified Giardia FBPA; Potency, µM (titrated, usually from 59.6 µM), without a hit: at the highest dose activity, negative = inhibition, usual class: inhibitors; 290,000 tested, 0.71% active; A8B2U2; also: potency is read from the fitted curve at half-maximal effect; % is scaled to controls: 0 for no effect and ±100 for the full control effect; nearly all actives have a fitted effect of over 55% in size
Target sequence (A8B2U2 whole entry, looked up): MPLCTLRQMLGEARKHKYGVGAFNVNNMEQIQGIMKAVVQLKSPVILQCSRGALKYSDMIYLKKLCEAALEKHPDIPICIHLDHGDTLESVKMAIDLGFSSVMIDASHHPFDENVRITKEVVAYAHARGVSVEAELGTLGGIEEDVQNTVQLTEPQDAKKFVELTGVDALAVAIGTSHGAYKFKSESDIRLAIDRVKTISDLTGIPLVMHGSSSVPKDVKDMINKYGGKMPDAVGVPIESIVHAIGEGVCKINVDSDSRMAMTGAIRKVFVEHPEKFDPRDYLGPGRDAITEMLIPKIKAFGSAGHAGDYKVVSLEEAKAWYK
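40 nM FBPA preincubated 10 min at RT with compound (up to 57.5 uM final), then substrate plus GAPDH/TPI/NAD/arsenate coupling and diaphorase/resazurin added. Fluorescence read after 20 min at RT, 525/598 nm.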
LmPK inh: qHTS Assay for Inhibitors of Leishmania Mexicana Pyruvate Kinase (LmPK) | Q27686 | purified LmPK, Kinase-Glo ATP luminescence, 1 h | 290,000 tested, 0.37% active | Potency, µM (top dose mostly 57.5 µM), for inactives: at the top dose activity change, negative = inhibition, usual class: inhibitors | AID 1721, 2009; also: potency is read from the fitted curve at half-maximal effect; % is scaled to controls: 0 for no effect and ±100 for the full control effect
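Pyruvate kinase activity monitored as ATP production (luciferase luminescence). Conditions: 0.1 nM enzyme, 0.5 mM PEP, 0.1 mM ADP, 1 h, RT; normalized against uninhibited and no-enzyme wells.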
Shiga toxin inh: A qHTS for Small Molecule Inhibitors of Shiga Toxin | inhibition, % at 38.7 µM | Vero cells, Shiga toxin protein synthesis inhibition reporter | 290,000 tested, 9.2% active; in the data active = inhibition mostly above about 28%, no sharp cut-off; inactive = mostly below about 43%; also: 0% is about no effect
Tb PYK inh: qHTS of Trypanosoma Brucei Inhibitors | pyruvate kinase (Trypanosoma brucei), Q57TT1 | TbPYK enzyme, Kinase-Glo Plus ATP luminescence, 45 min | Potency, µM (titrated, usually from 76.8 µM), for inactives: at the highest dose activity, negative = inhibition, actives largely listed as inhibitors | 410,000 tested, 0.12% active | AID 624173, 2012; also: potency is read from the fitted curve at half-maximal effect; % is scaled to controls: 0 for no effect and ±100 for the full control effect; nearly all actives have a fitted effect of over 50% in size
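TbPYK + substrate in 50 mM TEA pH 7.2, 100 mM KCl, 10 mM MgCl2, 0.05% BSA, 0.01% Tween-20; cpd pinned; ADP 130 uM final; 45 min RT; Kinase-Glo Plus 10 min; luminescence endpoint.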
Sm TGR block: qHTS Assay for the Inhibitors of Schistosoma Mansoni Peroxiredoxins | Schistosoma mansoni thioredoxin glutathione reductase (TGR), Q962Y6 | purified TGR, DTNB reduction, TNB absorbance 405 nm | Potency, µM (highest dose often 114 µM), inactives show at the highest dose activity change, negative = inhibition, usual class: inhibitors | 360,000 tested, 3% active | AID 485364, 2010; also: potency is read from the fitted curve at half-maximal effect; % is scaled to controls: 0 for no effect and ±100 for the full control effect; nearly all actives have a fitted effect of over 60% in size
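Kinetic colorimetric format: TGR-catalysed, NADPH-driven DTNB reduction monitored via TNB absorbance. Enzyme dispensed at 20 nM; compound exposure 15 min at room temperature before reaction start.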
An asterisk follows results filed as active; ? = inconclusive; . = no result given; [ ] = remark or other dose. The full list was thinned out, with hits kept by preference. Unless noted, calls follow the shape of the dose curve; as a rule, active = well fitted curve in the direction sought with a large enough effect; inconclusive = small, poorly fitted or top-dose-only effect, or another doubt; inactive = no such curve, though single readings can be large; an effect the other way counts as inactive or inconclusive.

SMILES	Cycloheximide cs	Giardia FBPA inh	LmPK inh	Shiga toxin inh	Tb PYK inh	Sm TGR block
COc1ccc(NC(=O)CSc2nnc3scc(-c4ccc(Cl)cc4)n23)cc1	.	.	.	.	-2%	5%
Cc1ocnc1C(=O)Nc1ccc(Cl)cc1	44*	-20%	-26%	122*	-11%	1%
Cc1ccc(NC(=O)c2cccc(Cl)c2)nc1	29*	1%	-25%	161	-1%	4%
Cc1ccc(NC(=O)CC2Sc3ccccc3NC2=O)c(Br)c1 (configuration not stated)	.	.	.	.	4%	-8%
COc1ccc(-c2nnc(SCc3ccccc3F)o2)cc1	47*	0%	-4%	118*	1%	3%
Cc1cccc(NNC(=S)Nc2c(C)cccc2C)c1	-3	-7%	-3%	-17	-2%	-19%
CCc1cc(=O)oc2cc(C)c3c(-c4ccc(F)cc4)coc3c12	.	.	.	.	-1%	-1%
Cc1ccc(C)c(CNC(=O)c2sc3ncnc(N(C)C4CCCCC4)c3c2C)c1	.	.	.	.	-2%	1%
CCn1c(SCc2ccccc2Cl)nc(=O)c2c(C(=O)OC)cc(C3CC3)nc21	.	.	.	.	1%	1%
CCOCC(=O)Nc1c(C(=O)Nc2ccc3c(c2)OCCO3)oc2ccccc12	37*	-25%	0%	126*	2%	-1%
Brc1ccc(OCCN2CCOCC2)cc1	15	?	-4%	23*	-2%	-3%
O=C(CCNc1ccc(F)cc1)c1cccc([N+](=O)[O-])c1	12	18%	6%	-5	-6%	0.5µM*
CN1OC[C@@H]2CN(C(=O)CCc3ccccc3)[C@H](c3cccc(Oc4ccccc4)c3)C[C@@H]21	.	.	.	.	2%	.
Cc1cc(O)c(NC(=O)c2cccc([N+](=O)[O-])c2)cc1C	22*	0%	3%	47*	1%	7%
O=C(CCC(=O)N(Cc1ccco1)C(C(=O)NC1CCCC1)c1ccncc1)Nc1cccnc1 (configuration not stated)	-1	-14%	4%	-19	-3%	25µM*
O=C1C2C3C=CC(C4CC34)C2C(=O)N1c1ccc2c(c1)OCO2 (configuration not stated)	23	6%	7%[11.5 µM]	31	3%	45µM*
Cc1cc(O)c2c(c1)C(=O)[C@@]13Oc4c5c(c(O)c6c(O)cc(C)cc46)C(=O)C[C@H](O)[C@H]5[C@@H]1[C@@H](O)CC(=O)C3=C2O	.	.	.	.	4%	.
CC(=O)c1ccc(N2CCN(C(=O)Nc3ccc(C(C)C)cc3)CC2)cc1	8	-15%	0%	38	0%	-2%
O=C(CSc1ncc(S(=O)(=O)c2ccc(Br)cc2)c(=O)[nH]1)NCc1ccc(Cl)cc1	.	.	.	.	-4%	0%
COc1ccccc1CNC(=O)c1ccc(CS(=O)(=O)c2ccc(C)cc2)o1	1	-7%	-3%	-5	-6%	35µM*
O=C(NCC1CCCO1)c1ccc(Cl)c(S(=O)(=O)N2CCCCC2)c1 (configuration not stated)	-2	-15%	-6%	-5	5%	-10%
CCc1ccc(-c2nc3c(c(SCc4ccccc4)n2)Cc2c(CO)cnc(C)c2O3)cc1	.	.	.	.	3%	-6%
COc1ccc(-c2nnc3ccc(SCC(=O)NCc4ccco4)nn23)cc1	-2	5%	1%	-6	-11%	40µM*
CCc1ccc2nc(N(CCN(C)C)C(=O)c3ccc4ccccc4c3)sc2c1	21	-20%	-2%	11	-2%	42%
Cc1cc(=O)n(Cc2c(F)cccc2Cl)c2c1c(C)nn2-c1cccc(F)c1	.	.	.	.	-10%	3%
SMILES	Cycloheximide cs	Giardia FBPA inh	LmPK inh	Shiga toxin inh	Tb PYK inh	Sm TGR block
O=C1/C(=C/c2ccccc2)Oc2ccccc21	.	1%[12.9 µM]	.	.	.	.
CCC(=O)NCc1ccc(-c2nc3ncccc3o2)cc1	16*	4%	2%	23	2%	1%
CC1CCCC(C)N1C(=O)COC(=O)/C=C/c1ccco1 (configuration not stated)	.	.	.	.	-2%	.
O=C(Nc1cccnc1Cl)c1noc2c1CCc1ccccc1-2	34*	-1%	-4%	92*	3%	5%
Cc1ccc(OCC(=O)Nc2ccc(Cl)cc2)c(-n2nc3ccccc3n2)c1	2	5%	1%	-1	-9%	-24%
Nc1c(C(=O)Nc2cccc(F)c2)nnn1-c1cccc(C(F)(F)F)c1	18*	6%	-1%	60*	5%	4%
Cc1ccc(-c2nc(-c3cccnc3)no2)c(C)c1	36*	1%	-5%	108*	-5%	-7%
COc1cc(OC)c(NC(=O)Cn2c(=O)cc(C(F)(F)F)c3c(C)nn(C)c32)cc1Cl	.	.	.	.	3%	6%
Cn1cccc1CN1CCC[C@]2(N[C@H](c3ccc(C(F)(F)F)cc3)[C@@H]3C(=O)N(Cc4ccccc4)C(=O)[C@@H]32)C1=O	.	.	.	.	3%	.
CC(C)(C)NC(=O)c1ccccc1-c1nc(-c2ccccc2Cl)no1	25*	-13%	-3%	30	-4%	1%
O=C(CCNS(=O)(=O)c1ccc(Br)cc1)NCC(c1cccs1)N1CCOCC1 (configuration not stated)	.	.	.	.	0%	.
O=C(CSc1nnc(NC(=O)c2ccc(F)cc2)s1)NCc1ccco1	29*	.	-5%	45*	-4%	-9%
Cc1nc2c3cccnc3nn2c(C)c1CCC(=O)NCc1ccccc1Cl	.	.	.	.	2%	-10%
O=C(Nc1cccc(NC(=O)c2ccco2)c1)c1ccc2c(c1)OCCO2	22	-2%	-21%	43	-6%	.
O=C(NNC(=O)C1COc2ccccc2O1)c1ccccc1O (configuration not stated)	.	.	.	.	0%	3%
CNC1C(O)C2OC3OC(C)CC(=O)[C@@]3(O)O[C@H]2[C@H](NC)C1O (some centres not stated)	.	3%	.	.	.	.
CC(=O)Nc1nc2cc3c(cc2s1)OCCO3	44*	-4%	-19%	29*	-21%	-9%
O=C(O)c1cccc(Cn2c(Cl)c(/C=N/NC(=O)c3cccc(O)c3)sc2=O)c1	24*	14%	2%	75*	-12%	9%
COc1ccc(Cl)c2sc(NC(=O)C3=COCCO3)nc12	.	.	.	.	3%	8%
COC(=O)c1ccc(NC(=O)CSc2nc3ccc(OC)cc3[nH]2)cc1	.	.	.	.	-6%	-4%
CCOC(=O)C1=C([Si](C)(C)C)c2ccccc2N(S(=O)(=O)C(F)(F)F)C1C(=O)OCC (configuration not stated)	3	-12%	.	56	.	.
COc1ccc([N+](=O)[O-])c(S(=O)(=O)c2ccccc2)n1	9	-12%	1%	-3	5%	0.1µM*
COc1cccc2sc(Nc3nc(-c4ccccn4)cs3)nc12	75*	-9%	-6%	105*	.	0%
Cc1ccc(NC(=O)CSc2nnc3scc(-c4ccccc4)n23)cc1	.	.	.	.	-1%	-1%
CC[C@@]12CCCN3CCc4c(n(c5ccccc45)C(=O)C1)[C@H]32	.	3%[21.7 µM]	.	.	0%[33.2 µM]	.

Compound activity as filed in PubChem BioAssay.
